# Assay results from PubChem BioAssay.
# “And” between values parts separate entries of the source, which are not always exact repeats. Identical values can stand only once. Results filed as inconclusive are left out. The source made the active and inactive calls.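 How the source made its calls, unless noted: active means normalized viability below 100% at a tested concentration; inactive means the rest.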
# Columns and labels:
# [1] = viability loss in pontine glioma line – cell-based, SU-DIPG-XVII, MIPE5.0, CellTiter-Glo, qHTS, dose response (AID 1347060; cut-off not given, nearly all actives have AC50 up to about 26 µM;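 further: cells exposed to compound for 48 hours before viability readout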); conditions: CellTiter-Glo ATP luminescence
# [2] = viability loss in pontine glioma line – cell-based, JHH-DIPG-1, MIPE4.0, CellTiter-Glo, qHTS, dose response (AID 1347062; cut-off not given, nearly all actives have AC50 up to about 27 µM;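 on AC50: cells exposed to compound for two days before readout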); conditions: JHH-DIPG-1 viability, CellTiter-Glo ATP luminescence
# [3] = viability loss in pontine glioma line – cell-based, SU-DIPG-IV, MIPE4.0, CellTiter-Glo, qHTS, dose response (AID 1347063; cut-off not given, nearly all actives have AC50 up to about 30 µM;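 further: compound exposure lasted 48 hours before the viability readout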); conditions: CellTiter-Glo ATP luminescence
# [4] = viability loss in pontine glioma line – cell-based, SU-DIPG-XIII, MIPE5.0, CellTiter-Glo, qHTS, dose response (AID 1347064; cut-off not given, nearly all actives have AC50 up to about 23 µM;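 further: cells exposed to compound for 48 hours before the viability read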); conditions: CellTiter-Glo ATP luminescence
# [5] = viability loss in pontine glioma line – cell-based, SU-DIPG-XXV, MIPE5.0, CellTiter-Glo, qHTS, dose response (AID 1347065; cut-off not given, nearly all actives have AC50 up to about 26 µM;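 further: cells exposed to compound for 48 hours before ATP readout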); conditions: CellTiter-Glo ATP luminescence
# [6] = JHH-DIPG-1 glioma cell viability, MIPE5.0 library, CellTiter-Glo luminescence, qHTS (AID 1347067; cut-off not given, nearly all actives have AC50 up to about 26 µM;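 further: cells exposed to compound for 48 hours before readout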); conditions: JHH-DIPG-1 glioma viability, CellTiter-Glo ATP luminescence
# [7] = growth inhibition of DIPG cells – cell-based, MIPE5.0 library, qHTS (AID 1347068; cut-off not given, nearly all actives have IC50 up to about 30 µM;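 on IC50: cells exposed to compound for 48 hours before viability readout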); conditions: SU-DIPG-XXV viability
# [8] = viability loss with induced miR-34 in A549 – imaging, A549 dox-inducible miR-34, nuclei and caspase counts, primary screen (AID 1347080;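 active means compounds whose cell count with miR-34 switched on is under 0.7 times the count with it off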); conditions: A549 miR-34 inducible, Hoechst nuclei count, 48 h
# [9] = MELAS cybrid and Rieske KO viability enhancers – cell-based, MELAS cybrids, Rieske KO mouse fibroblasts, CellTiter-Glo, primary screen (AID 1508586;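 active means mean z-score across replicates of 1.96 or higher in either the MELAS or the Rieske mutant cell line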;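 further: z relative to plate mean and SD of compound and empty wells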); conditions: low glucose
# [10] = drug combination growth inhibition, ovarian cancer – cell-based, oncology-focused library, rucaparib conditional, profiling panel (AID 1508598); conditions: patient-derived ovarian cancer cells, CellTiter-Glo viability, 144 h, stronger effect = lower value
compound,measurement,setting,value
OCCNC1CCCc2c1[nH]c1ccc(-c3ccccc3)cc21 (configuration not stated),AC50,[1],18.6 µM (active)
same,AC50,[2],26.4 µM (active)
same,AC50,[3],20.9 µM (active)
same,AC50,[4],13.2 µM (active)
same,AC50,[5],10.5 µM (active)
same,AC50,[6],10.5 µM (active)
COc1ccc(-c2oc3c(CC=C(C)C)c(O)cc(O)c3c(=O)c2O)cc1,AC50,[1],20.9 µM (active)
same,outcome,[2],inactive
same,outcome,[3],inactive
same,AC50,[4],16.6 µM (active)
same,AC50,[5],18.6 µM (active)
same,outcome,[7],inactive
COc1cc2nccc(Oc3ccc(NC(=O)C4(C(=O)Nc5ccc(F)cc5)CC4)cc3)c2cc1OC,AC50,[1],13.2 µM (active)
same,AC50,[2],2.35 µM (active)
same,AC50,[3],4.69 µM (active)
same,AC50,[4],16.6 µM (active)
same,AC50,[5],7.42 µM (active)
same,AC50,[6],11.8 µM (active)
same,IC50,[7],8.33 µM (active)
same,fold change,"[8]; stronger effect = lower value, cell number ratio, induced over uninduced",1.18 (inactive) and 1.06 (inactive)
same,fold change,[8]; measured here: relative caspase fold change +Dox/-Dox,0.894 and 0.677
same,cell count,"[8]; measured here: total cells with miR-34 induction, stronger effect = lower value",1810 and 3700
same,cell count,[8]; measured here: total cells without miR-34 induction,1540 and 3490
same,z-score,"[9]; MELAS cybrid survival, CellTiter-Glo 48 h, stronger effect = higher value",-0.475 (inactive) and -0.436 (inactive)
same,z-score,"[9]; Rieske KO mouse fibroblast survival, CellTiter-Glo 72 h",1.25 and 1.04
same,viability,"[10]; at 0.000305 µM, OCI-C5x cells, with rucaparib 10 µM, 100% = cells with rucaparib alone",114% (inactive)
same,viability,"[10]; at 0.000305 µM, OCI-C5x cells, without rucaparib",126% (inactive)
same,viability,"[10]; at 0.000305 µM, OCI-P5x cells, with rucaparib 20 µM, 100% = cells with rucaparib alone",85.5% (active)
same,viability,"[10]; at 0.000305 µM, OCI-P5x cells, without rucaparib",68.9% (active)
same,viability,"[10]; at 0.00122 µM, OCI-C5x cells, with rucaparib 10 µM, 100% = cells with rucaparib alone",115% (inactive)
same,viability,"[10]; at 0.00122 µM, OCI-C5x cells, without rucaparib",119% (inactive)
same,viability,"[10]; at 0.00122 µM, OCI-P5x cells, with rucaparib 20 µM, 100% = cells with rucaparib alone",59.2% (active)
same,viability,"[10]; at 0.00122 µM, OCI-P5x cells, without rucaparib",22.8% (active)
same,viability,"[10]; at 0.00488 µM, OCI-C5x cells, with rucaparib 10 µM, 100% = cells with rucaparib alone",110% (inactive)
same,viability,"[10]; at 0.00488 µM, OCI-C5x cells, without rucaparib",114% (inactive)
same,viability,"[10]; at 0.00488 µM, OCI-P5x cells, with rucaparib 20 µM, 100% = cells with rucaparib alone",94.7% (active)
same,viability,"[10]; at 0.00488 µM, OCI-P5x cells, without rucaparib",99.9% (active)
same,viability,"[10]; at 0.0195 µM, OCI-C5x cells, with rucaparib 10 µM, 100% = cells with rucaparib alone",118% (inactive)
same,viability,"[10]; at 0.0195 µM, OCI-C5x cells, without rucaparib",122% (inactive)
same,viability,"[10]; at 0.0195 µM, OCI-P5x cells, with rucaparib 20 µM, 100% = cells with rucaparib alone",94.3% (active)
same,viability,"[10]; at 0.0195 µM, OCI-P5x cells, without rucaparib",101% (inactive)
same,viability,"[10]; at 0.0781 µM, OCI-C5x cells, with rucaparib 10 µM, 100% = cells with rucaparib alone",127% (inactive)
same,viability,"[10]; at 0.0781 µM, OCI-C5x cells, without rucaparib",115% (inactive)
same,viability,"[10]; at 0.0781 µM, OCI-P5x cells, with rucaparib 20 µM, 100% = cells with rucaparib alone",93.1% (active)
same,viability,"[10]; at 0.0781 µM, OCI-P5x cells, without rucaparib",101% (inactive)
same,viability,"[10]; at 0.313 µM, OCI-C5x cells, with rucaparib 10 µM, 100% = cells with rucaparib alone",130% (inactive)
same,viability,"[10]; at 0.313 µM, OCI-C5x cells, without rucaparib",129% (inactive)
same,viability,"[10]; at 0.313 µM, OCI-P5x cells, with rucaparib 20 µM, 100% = cells with rucaparib alone",87.8% (active)
same,viability,"[10]; at 0.313 µM, OCI-P5x cells, without rucaparib",94.8% (active)
same,viability,"[10]; at 1.25 µM, OCI-C5x cells, with rucaparib 10 µM, 100% = cells with rucaparib alone",147% (inactive)
same,viability,"[10]; at 1.25 µM, OCI-C5x cells, without rucaparib",133% (inactive)
same,viability,"[10]; at 1.25 µM, OCI-P5x cells, with rucaparib 20 µM, 100% = cells with rucaparib alone",84.5% (active)
same,viability,"[10]; at 1.25 µM, OCI-P5x cells, without rucaparib",91.5% (active)
same,viability,"[10]; at 5 µM, OCI-C5x cells, with rucaparib 10 µM, 100% = cells with rucaparib alone",146% (inactive)
same,viability,"[10]; at 5 µM, OCI-C5x cells, without rucaparib",133% (inactive)
same,viability,"[10]; at 5 µM, OCI-P5x cells, with rucaparib 20 µM, 100% = cells with rucaparib alone",74.7% (active)
same,viability,"[10]; at 5 µM, OCI-P5x cells, without rucaparib",85.4% (active)
